# Measurements taken from PubChem BioAssay AID1511 (Johns Hopkins Ion Channel Center, 2009).
# Screen size: about 310,000 compounds; about 1,600 (0.52%) were called active. The sample holds actives, similar compounds and a random draw of the others, so the mix is not that of the screen. Unmarked numbers belong to inactive results.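 How the source made its calls: active means activation above the mean of controls blocked by dofetilide plus 5 SD; inactive means the rest.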
# Biological target: Voltage-gated inwardly rectifying potassium channel KCNH2 (Homo sapiens) (UniProt Q12809)
# Sequence (Q12809 whole entry, looked up): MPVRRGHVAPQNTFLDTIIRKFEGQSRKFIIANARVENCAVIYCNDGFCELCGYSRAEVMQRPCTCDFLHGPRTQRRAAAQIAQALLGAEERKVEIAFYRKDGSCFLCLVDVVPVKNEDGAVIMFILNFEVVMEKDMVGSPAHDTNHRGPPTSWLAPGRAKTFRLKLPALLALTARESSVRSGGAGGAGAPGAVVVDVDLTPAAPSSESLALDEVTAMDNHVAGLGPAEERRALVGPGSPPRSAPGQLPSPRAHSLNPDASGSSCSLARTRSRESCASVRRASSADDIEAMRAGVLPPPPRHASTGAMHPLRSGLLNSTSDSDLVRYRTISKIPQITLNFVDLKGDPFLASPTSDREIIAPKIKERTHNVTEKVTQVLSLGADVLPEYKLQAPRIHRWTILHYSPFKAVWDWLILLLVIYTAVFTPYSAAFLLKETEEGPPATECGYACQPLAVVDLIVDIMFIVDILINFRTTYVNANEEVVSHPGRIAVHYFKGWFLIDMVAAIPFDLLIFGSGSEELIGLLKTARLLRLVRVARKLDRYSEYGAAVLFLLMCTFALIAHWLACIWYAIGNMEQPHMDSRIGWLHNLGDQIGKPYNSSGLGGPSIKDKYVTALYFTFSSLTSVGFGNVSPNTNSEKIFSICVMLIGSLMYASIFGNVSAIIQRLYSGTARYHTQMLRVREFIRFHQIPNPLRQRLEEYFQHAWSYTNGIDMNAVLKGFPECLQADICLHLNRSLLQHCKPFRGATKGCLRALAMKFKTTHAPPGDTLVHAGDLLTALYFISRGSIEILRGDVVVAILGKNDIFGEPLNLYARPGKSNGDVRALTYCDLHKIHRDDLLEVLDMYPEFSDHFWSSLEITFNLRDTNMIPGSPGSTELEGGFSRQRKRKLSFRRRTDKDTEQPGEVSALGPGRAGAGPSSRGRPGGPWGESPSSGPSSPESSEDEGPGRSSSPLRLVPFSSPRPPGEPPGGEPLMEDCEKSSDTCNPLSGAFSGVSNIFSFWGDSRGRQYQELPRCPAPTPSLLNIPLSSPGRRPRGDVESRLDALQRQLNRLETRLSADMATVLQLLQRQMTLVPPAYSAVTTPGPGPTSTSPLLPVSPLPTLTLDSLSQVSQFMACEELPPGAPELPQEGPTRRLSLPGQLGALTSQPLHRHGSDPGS
# Test: hERG rescue from dofetilide block, primary screen, cell-based, CHO-hERG, FluxOR thallium flux, dofetilide IC70 (AID 1511);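 further: thallium influx through hERG after potassium depolarization seen as dye fluorescence rise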
# Settings: dofetilide IC70 present, at 10 µM, stronger effect = higher value
row,Compound,"activation (rescue from dofetilide block), less the hit threshold"
1,O=C(C1CCCN1S(=O)(=O)c1ccc(Br)cc1)N1CCOCC1 (centres undefined),-0.78%
2,Cc1ccc(CNC(=O)CCNS(=O)(=O)c2cccc3nonc23)cc1,-9.61%
3,Cc1ccc(NC(=O)Nc2cccnc2)cc1,-1.84%
4,COC(=O)[C@H](CC(C)C)NC(=O)N1CCCCC1C (some centres undefined),-7.74%
5,CCSc1ccccc1C(=O)NCc1ccc(OC)cc1,0.47%
6,Oc1c(Cl)cc(Cl)cc1/C=N/c1ncn[nH]1,15.4% (active)
7,CC(N=Cc1nc(-c2ccccc2)oc1O)c1ccccc1 (centres undefined),-4.74%
8,CCOC(=O)CCCN1CC(O)=C(c2nc3ccccc3s2)C1=N,-12%
9,OC(c1nnc(-c2ccccc2)o1)c1cccs1 (centres undefined),-10.2%
10,CC(C)CNC(=S)NC(=O)c1ccc(Cl)cc1,7.52% (active)
11,Cc1ccc(S(=O)(=O)N(CC(=O)NCc2ccco2)c2ccccc2C)cc1,-7.72%
12,COc1ccc(S(=O)(=O)NCC(c2ccco2)N2CCOCC2)cc1 (centres undefined),-10.9%
13,Cc1cc(OCCN2CCCC2)cc(C(C)C)c1,-6.59%
14,O=c1oc2ccccc2cc1-c1cn(-c2ccccc2)c(=S)[nH]1,-6.67%
15,O=C(N/N=C/c1cccnc1)c1cc2ccccc2cc1O,-0.07%
16,NS(=O)(=O)c1ccc(CNC(=O)c2ccc(Cl)cc2[N+](=O)[O-])cc1,-2.96%
17,COc1ccc(C(=O)N2CCCN(C)CC2)c(OC)c1,0.38%
18,Cc1nc(N2CCOCC2)sc1C(=O)NN,4.6% (active)
19,COc1ccc(COC(=O)N/N=C(\C)CC(=O)Nc2ccc(Cl)cc2)cc1,-11.8%
20,CCOC(=O)C1=C(C)Nc2sc(C(=O)c3ccc(Br)cc3)c(N)c2C1c1ccc(C(=O)OC)cc1 (centres undefined),-8.23%
21,O=C(CCn1c(=S)[nH]c2cc3c(cc2c1=O)OCO3)NCc1ccc(Cl)cc1,4.99% (active)
22,CCOC(=O)c1cc(-c2ccc(Cl)s2)nc2c1c(C)nn2C,-9.55%
23,N=c1oc2ccccc2cc1C(=O)N/N=C/c1ccccc1,-8.66%
24,Cc1cc(C)c(S(=O)(=O)c2ccccc2)c(OC(=O)c2c(F)cccc2Cl)n1,8.53% (active)
25,O=C1CCCc2c1nc(-c1cccc(Cl)c1)n2O,-10.5%

row,Compound,"activation (rescue from dofetilide block), less the hit threshold"
1,CCOC(=O)N1CCN(C(=O)c2ccc(CN(c3ccc(C)c(C)c3)S(C)(=O)=O)cc2)CC1,4.64% (active)
2,Cn1c(SCC(=O)N2CCOCC2)nnc1-c1ccc2ncccc2c1,-4.81%
3,Cc1ccn(C(CC(=O)c2ccc(Br)cc2)C(=O)O)n1 (centres undefined),5% (active)
4,O=C1CCCC2=C1C(c1ccccc1)n1c(s/c(=C/c3cccc(F)c3)c1=O)=N2 (centres undefined),5.71% (active)
5,Cc1cccc(-c2nc3ccccc3c(=O)n2NC(=O)Cc2ccc(Cl)cc2)c1,-2.81%
6,CCN1CCCC1CNC(=O)Cn1cnc2ccc(S(=O)(=O)N3CCC(C)CC3)cc2c1=O (centres undefined),7.23% (active)
7,COC(=O)c1cn(C)c2ccc(S(=O)(=O)N3CC(C)CC(C)C3)cc2c1=O (centres undefined),-10.9%
8,Brc1ccc(Nc2c3c(nc4ncnn24)CCC3)cc1,-14.2%
9,Cc1cc(=O)oc2c1c(C)nn2-c1ccc(Cl)cc1,-1.68%
10,NS(=O)(=O)c1cccc(NC(=O)CC23CC4CC(CC(Br)(C4)C2)C3)c1,-7.94%
11,O=C(CSc1ccccn1)N1CCN(S(=O)(=O)c2ccc(Cl)cc2)CC1,-10.1%
12,Cc1ccc(N2C(=O)C3N=NN(CC(=O)N4N=C(c5cccc6ccccc56)CC4c4ccccc4)C3C2=O)cc1 (centres undefined),-4.02%
13,N#Cc1c(NC(=O)CSc2nc3ccccc3c(=O)n2Cc2ccco2)sc2c1CCCC2,-16.4%
14,Cc1c(NC(=O)C(C)Oc2cccc(Cl)c2)c(=O)n(-c2ccccc2)n1C (centres undefined),-2.29%
15,C=CCN1C=C2C(=O)C(C)(OC(=O)CCc3ccccc3)C(=O)C=C2C=C1c1ccc(C#N)cc1 (centres undefined),-7.84%
16,Cc1ccc2c(c1)nnc1nnc(SCC(=O)O)n12,1.69%
17,Cc1ccc(NC(=O)C(CC(=O)O)C2CCCO2)c(C)c1 (centres undefined),-3.96%
18,COc1ccc(-c2cc(C(=O)N(C)Cc3ccccc3)c3ccccc3n2)cc1,-21.9%
19,CC(C)c1nc2ccc(C(=O)O)cc2[nH]1,-0.43%
20,O=c1[nH]c(/C=C\c2cccc(C(F)(F)F)c2)nc(O)c1[N+](=O)[O-],-0.14%
21,O=C(/C=C/c1cccs1)NCc1cccnc1,-8.68%
22,CCOC(=O)c1c(NC(=S)Nc2ccccc2)sc2c1CCN(C)C2,-15.5%
23,COc1ccc(CNC(=O)[C@@H]2CC=C[C@@H]3CCN(C4CC4)C(=O)[C@@H]32)cc1,-7.13%
24,Cc1cccc(Cn2cnc3c(N)c(C)c(C)cc32)c1,-4.77%
